Assay [1] concerns DLD1. The experiment in a line: cell viability (CellTiter-Glo) relative to plate median (fraction of plate median); higher = more viable cells. The following applies: 5 µM; treatment time 24 h; reporter: 7TFP. In a few lines:
(§1)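 Signals from firefly luciferase or CellTiterGlo readouts were normalised well by well to the plate median using webcellHTS2, additively and with no log transformation. They came from colorectal cancer cell lines stably holding lentiviral TCF/Wnt firefly luciferase reporters (7TFP or TCF4/Wnt), treated with library compounds at a final 5 µM for 24 h. The mean of two independent replicates is given.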

Assay [2] relates to HCT116. Described as above. The following applies: 5 µM; treatment time 24 h; reporter: TCF4/Wnt. In outline: as §1
Assay [3] concerns SW480. The assay is described as above. The following applies: 5 µM; treatment time 24 h; reporter: 7TFP. In a few lines: as §1
Assay [4] relates to DLD1. The experiment in a line: TCF/Wnt firefly luciferase reporter signal relative to plate median (fraction of plate median); higher = higher Wnt reporter signal. The following applies: 5 µM; treatment time 24 h; reporter: 7TFP. In a few lines: as §1
For orientation: A reporter such as luciferase makes a cellular process visible.

Assay [5] deals with SW480. Described as above. The following applies: 5 µM; treatment time 24 h; reporter: 7TFP. In outline:
as §1

± gives the standard deviation of the averaged measurements.

Take `Oc1ccc(O)cc1`: the cell viability was 0.839 ± 0.11 in assay [1], 0.856 ± 0.022 in assay [2] and 0.959 ± 0.1 in assay [3]. The “TCF/Wnt firefly luciferase reporter signal” value came to 1.14 ± 0.14 in assay [4] and 1.04 ± 0.2 in assay [5].

Consider `COc1cc(OC)c2c(OC)c(-c3ccc4c(c3)OCO4)c(=O)oc2c1`, for which the figures for the cell viability in assay [1], in assay [2] and in assay [3] were 1.04, 1.08 ± 0.05 and 1.01 ± 0.061, respectively. For the same compound, the figures for the “TCF/Wnt firefly luciferase reporter signal” value in assay [4] and in assay [5] were 0.804 ± 0.36 and 0.867 ± 0.34, respectively.

Regarding `C/C1=C\CC(C)(C)/C=C/CC2(C)OC2CC1` (stereo not given), the cell viability in assay [1] stood at 1.04 ± 0.035; in assay [2], 0.96 ± 0.099; in assay [3], 1.03 ± 0.035. Also, the “TCF/Wnt firefly luciferase reporter signal” value amounted to 1.09 ± 0.12 in assay [4] and 0.8895 ± 0.00071 in assay [5].

Regarding `O=C(O)c1cc(O)c2c(c1)[C@H]([C@H]1c3cc(C(=O)O)cc(O)c3C(=O)c3c(O[C@@H]4O[C@H](CO)[C@@H](O)[C@H](O)[C@H]4O)cccc31)c1cccc(O[C@@H]3O[C@H](CO)[C@@H](O)[C@H](O)[C@H]3O)c1C2=O`, the cell viability in assay [1] came to 0.943 ± 0.028; in assay [2], 0.967 ± 0.12; in assay [3], 1.01 ± 0.018. Besides, the results for the “TCF/Wnt firefly luciferase reporter signal” value in assay [4] and in assay [5] were 1.08 ± 0.19 and 1.01 ± 0.071, respectively.

For `N[C@@H](CCC(=O)N[C@@H](CS)C(=O)NCC(=O)O)C(=O)O`, the cell viability in assay [1] turned out to be 1.03 ± 0.042; in assay [2], 1.06 ± 0.11; in assay [3] it was 1.02. For the same compound, the “TCF/Wnt firefly luciferase reporter signal” value in assay [4] came out at 1.03; in assay [5], 1.13 ± 0.13.

Take `COc1cc(OC)c2c(=O)c(O)c(-c3ccc(OC)c(OC)c3)oc2c1`: the cell viability in assay [1] is 0.981 ± 0.055; in assay [2], 1 ± 0.024; in assay [3] it was 1.01 ± 0.021. The “TCF/Wnt firefly luciferase reporter signal” value in assay [4] was 0.899 ± 0.1; in assay [5] it was 0.887 ± 0.17.

As to `COc1ccccc1OCCNCC(O)COc1cccc2[nH]c3ccccc3c12` (stereo not given), the cell viability in assay [1] came out at 1.05 ± 0.22; in assay [2], 1.06 ± 0.078; in assay [3], 1.1. Also, the “TCF/Wnt firefly luciferase reporter signal” value in assay [4] came out at 1.21 ± 0.085; in assay [5], 1.075 ± 0.0071.

On to `Cc1ccc(C(C)C)cc2c(C)ccc1-2`, for which the cell viability in assay [1] amounted to 1.04 ± 0.057; in assay [2] it was 1.085 ± 0.0071; in assay [3] it was 1.06 ± 0.014. Also, the “TCF/Wnt firefly luciferase reporter signal” value in assay [4] was found to be 1 ± 0.14; in assay [5], 0.894 ± 0.16.

As to `NC[C@H](O)c1ccc(O)c(O)c1`, the cell viability in assay [1] was 1.02 ± 0.035; in assay [2] it was 0.95 ± 0.071; in assay [3] it was 1.005 ± 0.0071. Also, the entries for the “TCF/Wnt firefly luciferase reporter signal” value in assay [4] and in assay [5] were 0.962 ± 0.069 and 0.9835 ± 0.0078, respectively.

As for `Cn1c(=O)[nH]c2[nH]cnc2c1=O`, the cell viability in assay [1] came to 1.02 ± 0.042; in assay [2], 1.04 ± 0.14; in assay [3] it was 1.04 ± 0.072. The “TCF/Wnt firefly luciferase reporter signal” value in assay [4] amounted to 0.964 ± 0.011; in assay [5] it was 0.992 ± 0.025.

As to `COc1c2c(cc3occ(-c4ccc5c(c4)OCO5)c(=O)c13)OC(C)(C)C=C2`, the values for the cell viability in assay [1], in assay [2] and in assay [3] were 0.973 ± 0.067, 0.951 ± 0.11 and 0.9305 ± 0.005, respectively. Further, the “TCF/Wnt firefly luciferase reporter signal” value in assay [4] is 0.799 ± 0.37; in assay [5] it was 0.607 ± 0.49.

Regarding `Nc1nc2c(ncn2COCCO)c(=O)[nH]1`, the cell viability in assay [1] was found to be 1 ± 0.11; in assay [2], 1.01 ± 0.034; in assay [3], 0.955 ± 0.078. For the same compound, the “TCF/Wnt firefly luciferase reporter signal” value came out at 0.991 ± 0.056 in assay [4] and 0.973 ± 0.053 in assay [5].

As for `CC(=O)Nc1cccc(O)c1`, the cell viability in assay [1] was determined as 0.933 ± 0.17; in assay [2] it was 1.1 ± 0.028; in assay [3], 1.03 ± 0.021. For the same compound, the “TCF/Wnt firefly luciferase reporter signal” value turned out to be 0.949 ± 0.14 in assay [4] and 0.939 ± 0.13 in assay [5].

`CN[C@@H]1[C@H](O)[C@H](NC)[C@H]2O[C@@]3(O)C(=O)C[C@@H](C)O[C@H]3O[C@@H]2[C@H]1O`: the cell viability worked out at 1.04 ± 0.08 in assay [1], 1.004 ± 0.0085 in assay [2] and 0.978 ± 0.025 in assay [3]. Also, the “TCF/Wnt firefly luciferase reporter signal” value was 1.24 ± 0.18 in assay [4] and 1.09 ± 0.13 in assay [5].

Turning to `CC1=C(/C=C/C(C)=C/C=C/C(C)=C/C(=O)O)C(C)(C)CCC1`, the cell viability in assay [1] was 0.9525 ± 0.0078; in assay [2], 0.973 ± 0.067; in assay [3], 0.994 ± 0.052. In addition, the figures for the “TCF/Wnt firefly luciferase reporter signal” value in assay [4] and in assay [5] were 0.912 ± 0.037 and 0.889 ± 0.018, respectively.

In the case of `CC1(C)OC(=O)NC1=O`, the cell viability in assay [1] was 0.893 ± 0.18; in assay [2] it was 0.9705 ± 0.0064; in assay [3], 0.965 ± 0.092. The “TCF/Wnt firefly luciferase reporter signal” value was 1.08 ± 0.11 in assay [4] and 0.932 ± 0.14 in assay [5].

Turning to `NS(=O)(=O)c1ccc(S(=O)(=O)Nc2cccc3c(Cl)c[nH]c23)cc1` [indisulam], the cell viability in assay [1] was 1.04 ± 0.028; in assay [2], 0.747 ± 0.07; in assay [3] it was 0.926 ± 0.0028. The “TCF/Wnt firefly luciferase reporter signal” value in assay [4] was 1.17 ± 0.014; in assay [5], 1.1 ± 0.15.

Regarding `CCCCCCCCCCCCCCCC(=O)OC[C@@H](NC(=O)C(Cl)Cl)[C@H](O)c1ccc([N+](=O)[O-])cc1`, the cell viability in assay [1] stood at 0.96 ± 0.0042; in assay [2] it was 0.996 ± 0.02; in assay [3] it was 1.01. The figures for the “TCF/Wnt firefly luciferase reporter signal” value in assay [4] and in assay [5] were 0.971 ± 0.028 and 1.02 ± 0.052, respectively.

Regarding `NC(=O)c1cnccn1`, the results for the cell viability in assay [1], in assay [2] and in assay [3] were 0.988 ± 0.045, 0.9595 ± 0.0035 and 1.02 ± 0.05, respectively. Also, the figures for the “TCF/Wnt firefly luciferase reporter signal” value in assay [4] and in assay [5] were 1.02 ± 0.13 and 0.942 ± 0.083, respectively.

For `CC(=O)Nc1ccc(S(=O)(=O)Nc2ccc([N+](=O)[O-])cc2)cc1`, the results for the cell viability in assay [1], in assay [2] and in assay [3] were 0.868 ± 0.03, 0.933 ± 0.12 and 1.02 ± 0.028, respectively. Besides, the “TCF/Wnt firefly luciferase reporter signal” value in assay [4] stood at 1.1 ± 0.071; in assay [5], 1.08 ± 0.042.

As for `COc1c2occc2c(OC)c2c(=O)cc(C)oc12`, the cell viability is 0.99 ± 0.057 in assay [1], 0.969 ± 0.14 in assay [2] and 0.989 ± 0.016 in assay [3]. Besides, the “TCF/Wnt firefly luciferase reporter signal” value in assay [4] came out at 1.2 ± 0.099; in assay [5], 1.12 ± 0.042.

With `CN(C)CCC=C1c2ccccc2COc2ccccc21`, the cell viability is 0.994 ± 0.052 in assay [1], 1.01 ± 0.021 in assay [2] and 0.949 ± 0.032 in assay [3]. The “TCF/Wnt firefly luciferase reporter signal” value in assay [4] amounted to 1.06 ± 0.028; in assay [5], 1.07 ± 0.014.

In the case of `O=C(/C=C/c1ccccc1)c1ccc(O[C@@H]2O[C@H](CO)[C@@H](O)[C@H](O)[C@H]2O)cc1O`, the cell viability is 0.947 ± 0.022 in assay [1], 0.83 ± 0.04 in assay [2] and 0.978 ± 0.018 in assay [3]. In addition, the “TCF/Wnt firefly luciferase reporter signal” value in assay [4] was 1.02 ± 0.036; in assay [5] it was 1.13 ± 0.057.

As for `COC(=O)c1c(C)c2c(c(C)c1O)OC(=O)c1c(C)c(Cl)c(O)c(Cl)c1O2`, the figures for the cell viability in assay [1], in assay [2] and in assay [3] were 0.994 ± 0.037, 0.865 ± 0.016 and 0.9555 ± 0.0078, respectively. The “TCF/Wnt firefly luciferase reporter signal” value was determined as 0.895 ± 0.083 in assay [4] and 0.933 ± 0.057 in assay [5].

For the compound `COc1cnc(NS(=O)(=O)c2ccc(N)cc2)nc1`, the cell viability in assay [1] was 0.973 ± 0.0057; in assay [2], 1.04 ± 0.035; in assay [3] it was 1.03 ± 0.035. Moreover, the “TCF/Wnt firefly luciferase reporter signal” value came to 1.04 ± 0.22 in assay [4] and 0.892 ± 0.055 in assay [5].

Regarding `O=C(CNC(=O)c1ccc(Cl)cc1)NO`, the cell viability in assay [1] is 0.978 ± 0.025; in assay [2] it was 1 ± 0.041; in assay [3] it was 0.931 ± 0.026. In addition, the “TCF/Wnt firefly luciferase reporter signal” value in assay [4] was determined as 1.03 ± 0.048; in assay [5], 1.13 ± 0.028.

On to `COc1ccc(/C=C/C(=O)c2cc(O)ccc2O)cc1`, for which the cell viability in assay [1] came to 0.979 ± 0.044; in assay [2], 0.959 ± 0.073; in assay [3], 0.98 ± 0.029. Further, the “TCF/Wnt firefly luciferase reporter signal” value in assay [4] came out at 1.18 ± 0.014; in assay [5], 1.05 ± 0.17.

For the compound `COc1ccc2c(c1)OC[C@@H](Cc1ccc(OC)c(OC)c1)[C@@H]2O`, the cell viability was 1.03 in assay [1], 1.02 ± 0.12 in assay [2] and 0.963 ± 0.034 in assay [3]. The “TCF/Wnt firefly luciferase reporter signal” value in assay [4] turned out to be 1 ± 0.015; in assay [5], 0.973 ± 0.081.

On to `CCCCCC(C)N` (stereo not given), for which the cell viability in assay [1] is 1.02 ± 0.066; in assay [2], 1.09 ± 0.021; in assay [3], 0.954 ± 0.0099. In addition, the “TCF/Wnt firefly luciferase reporter signal” value in assay [4] is 1.14 ± 0.078; in assay [5], 1.08 ± 0.057.

With `CN1CCN(CCCN2c3ccccc3Sc3ccc(Cl)cc32)CC1`, the figures for the cell viability in assay [1], in assay [2] and in assay [3] were 1.02 ± 0.13, 0.941 ± 0.098 and 1.09 ± 0.064, respectively. Moreover, the “TCF/Wnt firefly luciferase reporter signal” value in assay [4] amounted to 1.03 ± 0.054; in assay [5], 0.929 ± 0.042.

The record behind these values is the supplement of paper PMC6522484.
